Test results taken from publication PMC11062922 (Nature Chemical Biology, 2023).
Read-outs that look alike come from different tables or passages of the source.

What was measured:
Parameters in all cases: species or system human, MV4-11 + K-562 + COLO205 + SK-N-BE2 + OVCAR-8
[1] = system: PRKCA; details: compound concentrations:0.3nM, 1nM, 3nM, 10nM, 30nM, 100nM, 300nM, 1000nM,R2:0.94698851760637903,slope:2.0520697350296202,EC50 Standard Error, by the legend:Standard error of the EC50 estimation as provided by the drc package.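 Note: competition pulldown with Kinobeads ε in cell lysates, inhibitor preincubated 45 min at 4 °C, bound kinases quantified by LC–MS/MS against DMSO control.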
[2] = system: AGK; details: read-out: apparent Kd, compound concentrations: 100 nM and 1000 nM (sheet 'Samples'), n = 1
[3] = system: ARAF; details: read-out: apparent Kd, compound concentrations: 100 nM and 1000 nM (sheet 'Samples'), n = 1
[4] = system: BMPR1A; details: read-out: apparent Kd, n = 1
[5] = system: BRAF; details: read-out: apparent Kd, compound concentrations: 100 nM and 1000 nM (sheet 'Samples'), n = 1
[6] = system: DCK; details: read-out: apparent Kd, compound concentrations: 100 nM and 1000 nM (sheet 'Samples'), n = 1
[7] = system: ERBB3; details: read-out: apparent Kd, compound concentrations: 100 nM and 1000 nM (sheet 'Samples'), n = 1
[8] = system: FECH; details: read-out: apparent Kd, compound concentrations: 100 nM and 1000 nM (sheet 'Samples'), n = 1
[9] = system: IGF1R; details: read-out: apparent Kd, compound concentrations: 100 nM and 1000 nM (sheet 'Samples'), n = 1
[10] = system: INSR; details: read-out: apparent Kd, compound concentrations: 100 nM and 1000 nM (sheet 'Samples'), n = 1
[11] = system: LIMK2; details: read-out: apparent Kd, n = 1
[12] = system: MAP2K3; details: read-out: apparent Kd, compound concentrations: 100 nM and 1000 nM (sheet 'Samples'), n = 1
[13] = system: MAP3K12; details: read-out: apparent Kd, compound concentrations: 100 nM and 1000 nM (sheet 'Samples'), n = 1
[14] = system: MAP3K2; details: read-out: apparent Kd, compound concentrations: 100 nM and 1000 nM (sheet 'Samples'), n = 1
[15] = system: MAP3K5; details: read-out: apparent Kd, compound concentrations: 100 nM and 1000 nM (sheet 'Samples'), n = 1
[16] = system: NEK2; details: read-out: apparent Kd, compound concentrations: 100 nM and 1000 nM (sheet 'Samples'), n = 1
[17] = system: PIK3C2B; details: read-out: apparent Kd, compound concentrations: 100 nM and 1000 nM (sheet 'Samples'), n = 1
[18] = system: PYGL; details: read-out: apparent Kd, compound concentrations: 100 nM and 1000 nM (sheet 'Samples'), n = 1
[19] = system: SPR; details: read-out: apparent Kd, n = 1
[20] = system: ZAK; details: read-out: apparent Kd, compound concentrations: 100 nM and 1000 nM (sheet 'Samples'), n = 1
[21] = compound concentrations:100 nM and 1000 nM (sheet 'Samples')

## Cc1cccc(Nc2nc(N[C@H]3CCCC[C@H]3N)ncc2C(N)=O)c1.Cl [GSK986310C]
[1]
  EC50: 446 nM
[1]; read-out: apparent Kd
  Kd: 272 nM

## Cn1ncc2c(N)ncnc21 [SKF-18267]
[2]; CATDS: 3.9029734313372399E-3
  potency estimated from few doses: 1420 nM
[3]; CATDS: 4.8255610001080402E-3
  potency estimated from few doses: 874 nM
[4]; compound concentrations: 100 nM and 1000 nM (sheet 'Samples'), CATDS: 5.9129989995003003E-3
  potency estimated from few doses: 595 nM
[5]; CATDS: 3.54255463702716E-3
  potency estimated from few doses: 1870 nM
[6]; CATDS: 4.5565133541076702E-3
  potency estimated from few doses: 987 nM
[7]; CATDS: 3.9998602619286698E-3
  potency estimated from few doses: 1340 nM
[8]; CATDS: 4.0094324755209198E-3
  potency estimated from few doses: 1330 nM
[9]; CATDS: 4.3813441316225901E-3
  potency estimated from few doses: 1080 nM
[10]; CATDS: 4.5573832930641796E-3
  potency estimated from few doses: 986 nM
[11]; compound concentrations: 100 nM and 1000 nM (sheet 'Samples'), CATDS: 3.7102033319592401E-3
  potency estimated from few doses: 1630 nM
[12]; CATDS: 4.14742483783686E-3
  potency estimated from few doses: 1220 nM
[13]; CATDS: 4.9126246890692504E-3
  potency estimated from few doses: 843 nM
[14]; CATDS: 4.2783500511549997E-3
  potency estimated from few doses: 1140 nM
[15]; CATDS: 4.32123334572214E-3
  potency estimated from few doses: 1110 nM
[16]; CATDS: 4.6073088162857699E-3
  potency estimated from few doses: 964 nM
[17]; CATDS: 6.2624130491241497E-3
  potency estimated from few doses: 539 nM
[18]; CATDS: 4.6532954394714601E-3
  potency estimated from few doses: 943 nM
[19]; compound concentrations: 100 nM and 1000 nM (sheet 'Samples'), CATDS: 4.8201807384516803E-3
  potency estimated from few doses: 876 nM
[20]; CATDS: 4.0930423662174304E-3
  potency estimated from few doses: 1260 nM

## COc1ccc(Nc2ncc(C#N)c(Nc3ccccc3C(N)=O)n2)cc1N1CCN(C)CC1.Cl [GSK1558669A]
[9]; CATDS: 6.9220248980982396E-3
  potency estimated from few doses: 752 nM
[10]; CATDS: 7.0439666537016601E-3
  potency estimated from few doses: 692 nM
[16]; CATDS: 6.7574361761292799E-3
  potency estimated from few doses: 849 nM

## Cl.NCc1ccc(-c2nc(-c3ccc(Cl)c(O)c3)c(-c3ccncc3)[nH]2)cc1 [SB-476429-A]
[19]; [21]
  potency estimated from few doses: 32.3 nM

## CC(C)Oc1ccc2c(-c3ccnc(Nc4ccc(N5CCN(C)CC5)cc4)n3)cnn2n1 [GW696155X]
[11]; [21]
  potency estimated from few doses: 883 nM

## O=C(O)C(F)(F)F.O=C(O)C(F)(F)F.O=c1[nH]ccc2nc(N[C@@H]3CCCNC3)nc(Nc3ccc(S(=O)(=O)N4CCOCC4)cc3)c12.O=c1[nH]ccc2nc(N[C@@H]3CCCNC3)nc(Nc3ccc(S(=O)(=O)N4CCOCC4)cc3)c12 [GSK2177277A]
[12]; CATDS: 6.4169710439364001E-3
  potency estimated from few doses: 1550 nM
[14]; CATDS: 7.1783793001346102E-3
  potency estimated from few doses: 889 nM

## CCn1c(-c2cccnc2O)nc2cnccc21 [SB-736715]
[6]; CATDS: 1.18043457558384E-2
  potency estimated from few doses: 2290 nM
[18]; CATDS: 1.35129561389799E-2
  potency estimated from few doses: 1630 nM

## O=C1N=C(NCCCc2ccccc2)S/C1=C\c1ccc2ncccc2c1 [RO4493941-000]
[8]; CATDS: 5.9450857327724899E-2
  potency estimated from few doses: 1950 nM

## CNCc1ccc(-c2cc(-c3nc(-c4ccc(S(=O)(=O)C(C)C)cc4)cnc3N)on2)cc1 [VE-822]
[4]; [21]
  potency estimated from few doses: 764 nM

## Cl.Cl.NC(CNC(=O)c1cc(Br)c(-c2ccnc3[nH]ccc23)s1)c1ccccc1.NC(CNC(=O)c1cc(Br)c(-c2ccnc3[nH]ccc23)s1)c1ccccc1 (stereo not shown) [GSK1322949A]
[2]; CATDS: 3.3484364918531399E-2
  potency estimated from few doses: 953 nM
[3]; CATDS: 6.3043035692660204E-2
  potency estimated from few doses: 316 nM
[13]; CATDS: 3.2066551551393298E-2
  potency estimated from few doses: 1040 nM

## CCC(CC)(CC)n1cnc2c(N)ncnc21 [SKF-97620]
[17]; CATDS: 4.5061031673298398E-2
  potency estimated from few doses: 395 nM

## CNc1nccc(-c2ccc3c(N)n[nH]c3c2)n1 [GSK2206003A]
[7]; CATDS: 5.0565668903585798E-2
  potency estimated from few doses: 1580 nM

## CNCC1CCn2c(c(C3=C(c4cn(C)c5ccccc45)C(=O)NC3=O)c3ccccc32)C1 (stereo not shown) [RO0318676-000]
[5]; CATDS: 2.6106742003508401E-2
  potency estimated from few doses: 2340 nM

## CC(C)N1CC(=O)N(C)c2cnc(Nc3cccc(S(=O)(=O)CCN4CCOCC4)c3)nc21 [BI00009348]
[15]; CATDS: 5.27372855942096E-2
  potency estimated from few doses: 1550 nM
[20]; CATDS: 5.0114665499168799E-2
  potency estimated from few doses: 1820 nM
